Bioassay records (PubChem BioAssay)
Compounds with a hit are over-represented: about 2.9% of the library has one in this group of screens.
D3 antag = antagonists of human D3 dopamine receptor. max response, negative = inhibition, %. D3R cells, DiscoveRx beta-arrestin luminescence, antagonist mode; hits give low values. 2.5% of 360,000 active. AID 652054; in the data active = max response below about -50%; inconclusive = no clear call, values can overlap the other calls; also: % is scaled to controls: 0 for no effect and ±100 for the full control effect
Target sequence (P35462 whole entry, looked up): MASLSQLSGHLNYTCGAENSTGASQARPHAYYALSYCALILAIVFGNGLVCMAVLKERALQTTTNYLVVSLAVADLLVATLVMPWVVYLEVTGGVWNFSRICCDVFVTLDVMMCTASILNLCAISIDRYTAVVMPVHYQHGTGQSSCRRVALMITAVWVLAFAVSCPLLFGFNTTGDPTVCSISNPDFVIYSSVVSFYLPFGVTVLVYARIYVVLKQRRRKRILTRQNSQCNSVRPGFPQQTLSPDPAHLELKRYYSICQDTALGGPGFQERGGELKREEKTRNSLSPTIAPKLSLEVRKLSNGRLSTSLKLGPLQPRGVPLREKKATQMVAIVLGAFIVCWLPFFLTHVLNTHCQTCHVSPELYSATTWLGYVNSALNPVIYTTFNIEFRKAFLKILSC
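Cells plated overnight at 1500 cells/well, then exposed to library compounds with dopamine controls for 90 minutes at 37 degrees C. DiscoveRx reagent added for 30–60 minutes at room temperature; luminescence read, quantitative HTS format.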
Integrin act MD = integrin-mediated muscular dystrophy alleviation activation; alpha7betagal myoblasts, beta-gal FDG fluorescence, 48 h; Potency, µM (top dose mostly 38.3 µM), inactives show top-dose activation, hits mostly activators; 0.064% of 350,000 active; active = well fitted activation curve with a large enough effect; inconclusive = small, poorly fitted or top-dose-only effect; inactive = no such curve, though single readings can be large or run the other way;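 also: potency is read from the fitted curve at half-maximal effect; 100% = response of the positive control SU9516; nearly all actives have a fitted effect of over 60% in size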
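alpha7betagal+/- myoblasts (passage 13, 250/well) treated 48 h at 37C with compounds at 1:260 dilution of DMSO stock. Lysed, then beta-galactosidase activity read as FDG fluorescence (ex 480/em 540) after 30 min, with pre-read for autofluorescence.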
D3 ag = agonists of human D3 dopamine receptor. D3R DiscoveRx beta-arrestin cells, luminescence, 90 min. max activation, %. AID 652048. 0.58% of 410,000 active. P35462; in the data active = max activation above about 30%; also: 0% is about no effect
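Agonist mode: compounds and dopamine controls were applied to plated cells for 90 min at 37 degrees C after an overnight attachment at 1500 cells/well. Luminescent read-out followed 30 - 60 minutes at room temperature with DiscoveRx detection reagent.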
Numbers without * were called inactive; ? = inconclusive; / = not tested or not shown; [ ] = another dose, or the depositor's remark.

SMILES	D3 antag	Integrin act MD	D3 ag
COC(=O)C1=C(C)OC(N)=C(C#N)C1c1ccccc1 (stereo not given)	17	1%	1
O=C1CC(c2ccccc2)=C(c2ccccc2)C1c1ccccc1 (stereo not given)	-22	-22%	-5
O=C(NCc1ccccc1)c1[nH]c(C(F)(F)F)nc1-c1ccccc1	-24	/	65*
Cc1ccc(S(=O)(=O)NCC(=O)N(CC(=O)NCC2CCCO2)C2CCCC2)cc1 (stereo not given)	-1	5%	3
N#Cc1cc(C#N)c(N2CCN(c3cccc(Cl)n3)CC2)nc1N	53	-8%[7.66 µM]	13
CCc1ccc(NC(=O)[C@H](NC(=O)[C@@H]2Cc3ccccc3CN2)c2ccccc2)cc1	-101*	?	-22
COc1ccc(C(C)C)cc1S(=O)(=O)NCCCn1ccnc1	9	3%	4
COc1cccc(/C=C/C(=O)c2ccc(NS(=O)(=O)c3ccc(C)cc3)cc2)c1	-54*	-48%	-9
COc1ccc(Cc2nnc(NCCO)[nH]c2=O)cc1	6	?	33*
COc1cc(/C=N/NC(=O)c2cccc(NC(=O)c3ccccc3C)c2)ccc1O	26	0%	3
O=C(CC(=O)c1ccccc1)Nc1cc(C(F)(F)F)ccc1Cl	0	-5%	-3
O=C1c2sc3nc4ccccc4n3c2C(=O)N1c1ccccc1Cl	-87*	3%	-3
O=C(NCCN1CCN(c2ccccc2)CC1)c1ccccc1F	-56*	-1%	16
C=C1C(=O)O[C@H]2[C@H]1[C@H](OC(=O)/C(C)=C\C)C[C@]1(CO1)[C@@H]1[C@H](OC(C)=O)C=C(C)[C@]21O	0	-45%	5
COc1cc(C(=O)N2CCN=C2c2ccccc2)cc(OC)c1OC	0	-6%	1
COC(=O)c1[nH]c2ccccc2c1NC(=O)CN1CCN(c2cccc(Cl)c2)CC1	-14	-9%	0
O=C(NC1CCCCC1)NC1CCN(CC(=O)N2CCOCC2)CC1	-20	-2%	0
COCCn1c(=N)c(S(=O)(=O)c2ccc(F)cc2)cc2c(=O)n3ccccc3nc21	11	13%	9
CC(=O)Nc1ccc(NC(=O)COc2c(C)cc(Br)cc2C)cc1	-3	3%	-1
Oc1c(CN2CCOCC2)cc(-c2ccccc2)cc1CN1CCOCC1	-83*	-14%	-5
CN(C)CCC=C1c2ccccc2CCc2ccccc21	-20	/	-11
Cn1ccnc1COc1ccc(/C=N/O)cc1	3	-7%	-3
CN(N)C(=S)Nc1ccc(F)cc1	-13	0%	37*
O=C(C1CCCCC1)N1CCCn2c1nc1ccccc12	8	-20%	0
CC(C)(C)c1ccc(OCCNCc2ccccc2)cc1	-53*	-66%	-16
SMILES	D3 antag	Integrin act MD	D3 ag
Cc1cc(=O)[nH]c(N2CCN(Cc3ccccc3)CC2)n1	-7	6%	1
Cc1cc(C)cc(N(CC(=O)Nc2c(C)cc(C)cc2C)S(=O)(=O)c2c(C)nn(C)c2C)c1	/	/	78*
O=c1c2cc(NC(=S)NCCN3CCCCCC3)ccc2nc2n1CCCCC2	-7	21%	-19
Cc1ccc(N2CC(C(N)=O)CC2=O)cc1 (stereo not given)	15	39%	10
CC(=O)Nc1nc(N)n(-c2ccccc2)n1	30	20%	-3
C=CCc1c(C)nc(-c2ccccc2)nc1N/N=C/c1ccncc1	-15	19%	-7
CC1(C(=O)NCc2ccc(C(F)(F)F)cc2)CCN1Cc1cc2ccccc2o1 (stereo not given)	17	/	1
O=C(C[n+]1cc[nH]c1)c1ccc(Cl)cc1	-23	11%	-10
COc1cc(CNCC2CCCO2)ccc1OCC(N)=O (stereo not given)	-2	3%	-16
Cc1ccc(S(=O)(=O)CCC(=O)OCC(=O)N2CCN(S(=O)(=O)c3ccccc3)CC2)cc1	-2	-28%	0
CCN1CCN(CCOCCOc2ccccc2)CC1	-13	-12%	-13
COc1ccc(S(=O)(=O)Nc2ccc(S(=O)(=O)Nc3cc(C)nc(C)n3)cc2)cc1OC	2	-4%	-1
CCN(Cc1ccccc1)C(=O)Nc1ccc2c(c1)N(C)C(=O)c1ccccc1S2	/	/	-10
Cc1ccc(N=Cc2c(O)n(-c3ccc4c(c3)OCO4)c(=O)c3ccccc23)cc1	-59*	3%	2
COc1ccc(N(C(=O)c2ccccc2F)S(=O)(=O)c2ccc3c(c2)n(C)c(=O)n3C)cc1	/	/	8
COc1ccccc1CCNC(=O)CCc1c(C)c2cc3c(C)coc3cc2oc1=O	/	/	-5
Cc1cc2nc(N=C(N)N)nc(C)c2cc1C	-3	?	1
COc1ccccc1CN=C1NC(=O)C(CC(=O)Nc2ccc(C(C)=O)cc2)S1 (stereo not given)	-3	-3%	53*
C/C=C/c1ccc(OCCNCc2ccccc2)c(OC)c1	-77*	-22%	-19
Cc1nc2nncn2c(Nc2ccccc2)c1C	/	/	6
CC(C)CC1OC(C(C)C)Cc2[nH]c(=S)[nH]c(=O)c21 (stereo not given)	-51*	/	-4
CCc1cc(C(=O)NNC(=S)NCC2CCCO2)cs1 (stereo not given)	-53*	-24%[7.66 µM]	-2
Cc1ccc(C)c(N2CCN(S(=O)(=O)c3ccc4oc(=O)c5ncn(C)c5c4c3)CC2)c1	/	/	6
Cc1sc2ncnc(N3CCN(CCOc4ccc(Cl)cc4)CC3)c2c1C	-27	-46%	39*
Cc1cc(S(=O)(=O)N2CCN(CC(=O)N(C)Cc3ccccc3)CC2)ccc1Br	10	-16%	-2
SMILES	D3 antag	Integrin act MD	D3 ag
O=[N+]([O-])c1ccc(Nc2ccc(F)cc2)nc1	-7	11%	-9
Cc1cccc(N2CCN(CCNC(=O)c3cc4c(s3)CS(=O)(=O)C4)CC2)c1C	6	-19%	86*
O=C(O)c1c(-c2ccccc2)oc2ccc(O)cc12	30	-8%	-1
COCCNC(=O)c1onc(CSc2ccccc2F)c1C(=O)O	2	10%	4
O=C(O)C(Cc1ccc(O)cc1)N1C(=O)c2c(Cl)c(Cl)c(Cl)c(Cl)c2C1=O (stereo not given)	-22	27%	-1
CCCCN(C)CCOc1ccccc1OCC	-98*	-15%	-19
Cc1ccccc1C(=O)NC1CCN(Cc2nnnn2Cc2ccccc2)CC1	-17	5%[7.66 µM]	-3
O=C(C1=C[C@H](c2coc3ccccc3c2=O)C[C@H](OCc2ccc(CO)cc2)O1)N1CCN(Cc2ccc3c(c2)OCO3)CC1	-50*	-13%	-50
CCOc1cc(CN2CCN(CCOCCO)CC2)ccc1OC	-16	-5%	1
CCN(CC)CCOC(=O)c1cccc(Cl)c1	-27	-20%	-12
COc1ccc(/C=N/NC(=O)C[n+]2ccccc2)c(OC)c1OC	-51*	2%	-12
Cc1ccc(OCCn2ccnc2)c(C)c1	-21	?	-3
Cc1ccc(N2C(=O)C(Cl)=C(N3CCN(C)CC3)C2=O)c(C)c1	?	-9%	-11
CCc1ccc2nc(N3CCC(C(=O)NCCC(C)C)CC3)sc2c1	/	/	4
